In article PMC4336329 (PLoS ONE, 2015):
About 14,000 (4.5%) of roughly 310,000 compounds showed an effect of 50% or more. Effects have a minus sign here. Shown is part of a subset that was picked to be rich in strong results.

target: human ether-à-go-go-related gene (hERG) potassium channel (human, UniProt Q12809); experiment: primary screen, population patch clamp on CHO cells stably expressing hERG; higher = less effect of the substance
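Note: peak tail current of the secondary pulse compared with the same well before compound.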

Sequence of human ether-à-go-go-related gene (hERG) potassium channel (Q12809 whole entry, looked up): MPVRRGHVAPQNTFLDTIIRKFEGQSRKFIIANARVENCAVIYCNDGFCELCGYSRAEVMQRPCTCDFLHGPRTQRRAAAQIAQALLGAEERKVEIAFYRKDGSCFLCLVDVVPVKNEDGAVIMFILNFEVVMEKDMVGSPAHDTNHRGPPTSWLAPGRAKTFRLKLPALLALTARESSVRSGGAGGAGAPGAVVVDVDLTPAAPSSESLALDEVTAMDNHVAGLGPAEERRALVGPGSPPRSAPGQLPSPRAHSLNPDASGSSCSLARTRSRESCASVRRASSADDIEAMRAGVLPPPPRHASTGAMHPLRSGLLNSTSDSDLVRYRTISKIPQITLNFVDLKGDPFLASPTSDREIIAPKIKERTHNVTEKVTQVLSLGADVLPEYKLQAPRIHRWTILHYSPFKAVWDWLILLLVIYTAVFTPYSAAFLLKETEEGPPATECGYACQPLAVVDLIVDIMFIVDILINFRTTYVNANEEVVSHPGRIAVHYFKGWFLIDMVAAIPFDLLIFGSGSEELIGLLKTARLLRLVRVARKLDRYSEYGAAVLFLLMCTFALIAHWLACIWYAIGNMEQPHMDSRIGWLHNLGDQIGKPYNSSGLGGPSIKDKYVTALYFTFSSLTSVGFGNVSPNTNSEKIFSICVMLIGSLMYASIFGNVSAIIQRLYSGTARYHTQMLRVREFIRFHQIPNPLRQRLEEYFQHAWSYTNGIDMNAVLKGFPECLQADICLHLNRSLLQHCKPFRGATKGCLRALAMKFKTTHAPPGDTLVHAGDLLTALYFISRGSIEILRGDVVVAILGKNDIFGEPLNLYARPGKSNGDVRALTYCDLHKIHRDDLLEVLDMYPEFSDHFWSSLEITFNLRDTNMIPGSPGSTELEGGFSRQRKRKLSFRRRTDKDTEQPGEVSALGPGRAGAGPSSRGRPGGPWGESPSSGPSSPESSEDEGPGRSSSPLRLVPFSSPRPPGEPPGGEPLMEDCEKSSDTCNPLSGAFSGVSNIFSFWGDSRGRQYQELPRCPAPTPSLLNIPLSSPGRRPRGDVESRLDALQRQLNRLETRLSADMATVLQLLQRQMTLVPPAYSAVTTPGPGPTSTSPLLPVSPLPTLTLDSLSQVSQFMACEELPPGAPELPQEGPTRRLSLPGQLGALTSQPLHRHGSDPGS

Row | SMILES | hERG current change (%, negative = inhibition) at 10uM [%]
1 | Cc1csc(SCC(=O)NCc2cccc(Cl)c2)n1 | -7.05
2 | CCOC(=O)N1CCC(NC(=O)CS(=O)(=O)Cc2nc(-c3cccc(OC)c3)oc2C)CC1 | -54.2
3 | COc1ccc([N+](=O)[O-])cc1N(CC(O)CN1CCCC1)S(=O)(=O)c1ccc(C)cc1 (centres unmarked) | -2.85
4 | CC1(C)NC(=O)N(CC(O)CN(c2ccccc2)S(=O)(=O)c2ccc([N+](=O)[O-])cc2)C1=O (centres unmarked) | -13.7
5 | COc1ccc(-c2nc3nc(C)cc(=O)n3[nH]2)cc1 | 17.9
6 | CC(C)(C)c1ccccc1OCC(=O)NCCC(=O)O | -7.3
7 | Cc1cc(C)c(NC(=O)CS)c(Cl)c1 | 6.4
8 | N=c1c(C(=O)NCc2ccc3c(c2)OCO3)cc2c(=O)n3ccccc3nc2n1Cc1cccnc1 | -80.4
9 | N#CCC(=O)Nc1ccc(C(=O)OCC(=O)C23CC4CC(CC(C4)C2)C3)cc1 | 12.7
10 | O=C(NC1CCN(Cc2ccccc2)CC1)c1cn(-c2ccccc2)nc1-c1cccnc1 | -68
11 | CCCS(=O)(=O)N1CCCC(C(=O)NCCN(C)Cc2ccccc2)C1 (centres unmarked) | -8.41
12 | COc1ccc(CNC2CCCc3ccccc32)c(OC)c1 (centres unmarked) | -36.9
13 | CCOc1ccc(NS(=O)(=O)c2ccc(NC(=O)C3CCCO3)cc2)cc1 (centres unmarked) | 20.7
14 | O=C(Oc1ccccc1)n1c(=S)oc2ccccc21 | 12.2
15 | CC(=O)c1ccc(N(CC(=O)NC2CCCCC2)C(=O)CNC(=O)c2ccco2)cc1 | -7.74
16 | O=[N+]([O-])c1ccccc1OCCCCN1CCCCC1 | -32.2
17 | CCOC(=O)c1cnc(SCc2nc(N)nc(Nc3ccccc3OC)n2)nc1N | -2.39
18 | CCCNC(=O)C1CCN(S(=O)(=O)c2cccc3nonc23)CC1 | -3.97
19 | Fc1ccccc1-c1nc(N2CCCCC2)c2ccccc2n1 | -1.61
20 | O=C(CSc1nnc(-c2cccnc2)n1CCN1CCCCC1)Nc1cccc(Cl)c1 | -79.8
21 | O=c1cc(-c2ccccc2)[nH]n1-c1nc2ccccc2s1 | 14.2
22 | Cl.O=[N+]([O-])c1ccc(OCC(O)CNC2CCCC2)cc1 (centres unmarked) | -76.2

Row | SMILES | hERG current change (%, negative = inhibition) at 10uM [%]
23 | CCOC(=O)C1(CCOc2ccccc2)CCN(Cc2ccc(C)s2)CC1 | -89.8
24 | COc1ccccc1N1CCN(CCCC(=O)c2ccc(F)cc2)CC1 | -71.7
25 | COc1ccc(C(CNC(=O)c2oc3ccc(C)cc3c2C)N2CCCCC2)cc1 (centres unmarked) | 6.26
26 | Cc1ccccc1NC(=O)c1ccc(S(=O)(=O)C(F)F)cc1 | -27.6
27 | COc1ccc(/C=C/C(=O)OCc2cccc([N+](=O)[O-])c2)cc1 | -9.66
28 | Cc1nc2scc(-c3cccs3)c2c(=O)n1CC(=O)O | 5.83
29 | O=C(/C=C/c1cn(CC(O)CN2CCCCCC2)c2ccccc12)c1cccs1 (centres unmarked) | -75.2
30 | O=C(COc1ccccc1)Nc1ccc([N+](=O)[O-])cc1 | 1.57
31 | CC12CN(C(=O)c3cccc([N+](=O)[O-])c3)C3(C#N)CC1CCC23C (centres unmarked) | 5.65
32 | Cc1ccc2cc(NC(=O)c3cccc(F)c3)ccc2n1 | 0.701
33 | Cl.OCCNCc1cccc(OCc2ccc(Cl)cc2)c1 | -12.9
34 | CCOC(=O)C1(CCCc2ccccc2)CCN(C(=O)c2cncs2)CC1 | -55
35 | O=C(CSc1ccc2nnc(-c3cccnc3)n2n1)Nc1ccccc1 | -17.8
36 | O=C(Cn1cc(S(=O)(=O)N2CCN(c3ccccc3F)CC2)c2ccccc2c1=O)NCCCN1CCCCCC1 | -61.1
37 | O=C(Cc1cn(-c2ccccc2)nc1-c1ccccc1)N1CCCCC1 | -18.3
38 | O=C(Nc1ccc(C(=O)N2CCCC2)cc1)c1ccc(F)cc1Cl | 0.232
39 | CCC(=O)Nc1cc2nn(-c3ccc(OC)cc3)nc2cc1C | 0.0727
40 | COc1ccc(NC(=O)CN2CCN(c3ccccn3)CC2)cc1Cl | -17.4
41 | COC(=O)C1=C(c2ccc(Cl)c(C(F)(F)F)c2)C[C@@H]2CC[C@H]1N2C(=O)NCc1ccc2c(c1)OCO2 | -12.9
42 | CCC(C)(C)NC(=O)c1ccc2c(c1)S(=O)(=O)c1ccccc1C2=O | -16.8
43 | CCn1c2ccccc2c2cc(CNCc3ccc(OC)cc3OC)ccc21.O=C(O)C(=O)O | -76.2
44 | CCOc1ccc(NC(=S)NCCCN2CCN(C3CCCCC3)CC2)cc1 | -47.2

Row | SMILES | hERG current change (%, negative = inhibition) at 10uM [%]
45 | CCOc1cc2oc(=O)c3c(c2cc1Cl)CCC3 | 7.75
46 | CSCC[C@H](NC(=O)OC(C)(C)C)c1nnc(SCC(=O)Nc2c(C)cccc2C)o1 | -14.5
47 | Cc1ccc(CNC(=O)c2cc3c(-c4ccc(Cl)cc4)nn(C)c3s2)o1 | -8.27
48 | Clc1nc(NCc2ccco2)nc(N2CCCCC2)n1 | 33.5
49 | Cc1ncoc1C(=O)N1CCCC(CCC(=O)NCc2ccccc2F)C1 (centres unmarked) | -6.93
50 | COc1ccc(OC)c(NC(=O)CCN2CCN(c3ccccc3OC)CC2)c1 | 2.82
51 | Cl.Fc1ccc(-c2ccc(CNCc3ccccn3)o2)cc1Cl | -34.9
52 | COc1cccc(C(=O)C2CCCN(Cc3ccc4nsnc4c3)C2)c1 (centres unmarked) | -26
53 | Cc1cccc(C)c1NC(=O)CN(c1ccccn1)S(=O)(=O)c1ccc(F)cc1 | 19.1
54 | O=C(NC1(Cc2ccccc2)CCN(CCc2cccs2)C1=O)c1ccccc1 (centres unmarked) | -1.81
55 | CC(=O)c1nc2ccccc2n1S(=O)(=O)c1ccc(C)cc1 | 17.3
56 | Cc1cc(-c2cc(-c3ccc(Cl)cc3)nc(N)c2C#N)co1 | -1.55
57 | COc1cccc(NC(=O)NCC2CCN(Cc3ccc(F)cc3)CC2)c1 | -47.4
58 | CCn1c2ccccc2c2cc(NC(=O)COC(=O)c3cc(OC)c(OC)cc3OC)ccc21 | -3.41
59 | CCOC(=O)N1CCN(C2CC(=O)N(c3ccc(C)cc3)C2=O)CC1 (centres unmarked) | 1.62
60 | COCCCn1c(SCC(=O)NCc2ccccc2)nc2ccccc2c1=O | -48.6
61 | Cc1ccc(OCC(=O)N/N=C/C=C/c2ccco2)cc1 | -45.9
62 | CC(C)CNc1nc(Oc2ccc(=O)[nH]n2)nc(N(C)C)n1 | 8.46
63 | Cc1cc(C(F)(F)F)nn1Cc1n[nH]c(=S)n1-c1ccc(Cl)cc1 | 20.3
64 | COc1ccc(Nc2c3c(nc4ccccc24)CCC3)cc1.Cl | -70.9
65 | CNC(=O)NC(=O)COC(=O)c1ccc(-n2c(C)ccc2C)cc1 | -7.41
66 | COc1ccc(Cl)cc1NC(=O)CSc1nnc(CNC(=O)c2cccs2)o1 | -39.8

Row | SMILES | hERG current change (%, negative = inhibition) at 10uM [%]
67 | O=C(CSc1nc2c(cnn2-c2ccccc2)c(=O)[nH]1)N1N=C(c2cccs2)CC1c1ccc(F)cc1 (centres unmarked) | 16
68 | Fc1ccccc1NC(=S)N(CCN1CCCCC1)Cc1ccco1 | -51.2
69 | Cc1nnc2ccc(-c3cccc(C(F)(F)F)c3)nn12 | -9.04
70 | Cc1nc(-c2ccc(NC(=O)Cc3ccccc3)cc2)cs1 | 21.1
71 | CCn1c(SCC(=O)N/N=C/C=C/c2ccccc2[N+](=O)[O-])nnc1-c1ccccc1 | -36.6
72 | Cl.O=C(Nc1ccc(C(=O)OC[C@@H]2CCCN3CCCC[C@H]23)cc1)c1cccc(Br)c1 | -69.3
73 | COc1cc(C(=O)NCC(c2ccco2)N2CCCC2)ccc1OCc1ccccc1 (centres unmarked) | -40.5
74 | CS(=O)(=O)O.Clc1cccc2c1Sc1ccccc1CC2N1CCNCC1 (centres unmarked) | -72.4
75 | Oc1c(N=NC(=S)Nc2ccccc2F)c2ccccc2n1Cc1ccc(F)cc1 | 18.7
76 | CC(C)Cc1ccc(CN2CCCC(NC(=O)CCCN3CCCC3=O)C2)cc1 (centres unmarked) | -25.8
77 | O=C(c1cccc(S(=O)(=O)N2CCOCC2)c1)N1CCN(c2ccccc2)CC1 | -15.7
78 | CS(=O)(=O)Nc1ccc(C2=NN(C(=O)c3ccccc3)C(c3cccs3)C2)cc1 (centres unmarked) | -59.6
79 | O=C(O)CCCC(=O)Nc1ccc(Cl)cc1 | 21.6
80 | C=CCn1c(SCCN2CCCC2)nc2c([nH]c3ccccc32)c1=O | -71.7
81 | O=C(NCc1ccc(OC(F)(F)F)cc1)C1CC2Cn3c(nc4ccccc43)C2N1c1ccccc1 (centres unmarked) | -61.3
82 | COc1cc(OC)cc(C(=O)Nc2ccc3c(c2)CCCN3C(=O)c2cccs2)c1 | -2.41
83 | CN1CCCC(OC(=O)COc2ccc(Br)cc2)C1.Cl (centres unmarked) | -12.8
84 | O=C(CNC(=O)c1cccc(Br)c1)N/N=C/c1ccc[nH]1 | 22.5
85 | Cc1ccccc1CN1CCC(CNC(=O)Nc2ccc(F)cc2F)CC1 | -31.4
86 | O=C(CS(=O)(=O)c1ccc(F)cc1)Nc1nnc(-c2cccs2)o1 | 13.3
